The structures appear in SMILES notation. Several values for one entry are separate records, joined by “and”; a condition that tells them apart may be missing. Equal values may be shown once. Inconclusive results are not listed. Activity calls are given as the source filed them. How the source made its calls: active means hit-call score of the fitted dose curve at least 0.9, where 1 is the maximum; inconclusive means response in the unintended direction; inactive means score below 0.9.

The source of these data is PubChem BioAssay (EPA / NIEHS).

Sequence of Bile acid receptor (Homo sapiens) (Q96RI1 whole entry, looked up, the tested form may be a part): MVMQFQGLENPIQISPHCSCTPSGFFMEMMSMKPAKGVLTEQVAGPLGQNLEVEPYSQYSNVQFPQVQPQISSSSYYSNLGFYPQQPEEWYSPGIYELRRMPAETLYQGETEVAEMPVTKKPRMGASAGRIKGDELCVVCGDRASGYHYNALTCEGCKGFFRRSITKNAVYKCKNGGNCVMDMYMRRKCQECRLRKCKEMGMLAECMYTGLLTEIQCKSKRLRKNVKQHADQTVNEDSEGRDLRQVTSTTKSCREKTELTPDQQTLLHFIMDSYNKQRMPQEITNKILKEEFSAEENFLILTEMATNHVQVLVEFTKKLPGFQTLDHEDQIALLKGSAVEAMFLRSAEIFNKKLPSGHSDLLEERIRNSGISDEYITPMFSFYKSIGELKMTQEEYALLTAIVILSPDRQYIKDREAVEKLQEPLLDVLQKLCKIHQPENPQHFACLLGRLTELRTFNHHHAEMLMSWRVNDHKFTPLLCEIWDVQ

The target in the assay is Bile acid receptor (Homo sapiens) (UniProt Q96RI1). The assay can be described thus: OT_FXR_FXRSRC1_0480: Odyssey Thera (OT) 8-hour HEK293T Protein-Complementation Assay for Farnesoid X receptor/SRC-1 Co-activator (AID 2283383). Here is the method:
OT_FXR_FXRSRC1_0480 is a cell-based assay that uses HEK293T, a human kidney cell line, with measurements taken at 8 hours after chemical dosing in a 384-well plate.OT_FXR_FXRSRC1_0480 is one of one assay component(s) measured or calculated from the OT_FXR_FXRSRC1_0480 assay. It is designed to make measurements of protein fragment complementation, a form of binding reporter, as detected with fluorescence intensity signals by Protein-fragment Complementation technology.Data from the assay component OT_FXR_FXRSRC1_0480 was analyzed into 1 assay endpoint. This assay endpoint, OT_FXR_FXRSRC1_0480, was analyzed in the positive analysis fitting direction relative to DMSO as the negative control and baseline of activity. Using a type of binding reporter, measures of receptor for gain-of-signal activity can be used to understand the binding at the pathway-level as they relate to the gene NR1H4. Furthermore, this assay endpoint can be referred to as a primary readout, because the performed assay has only produced 1 assay endpoint. To generalize the intended target to other relatable targets, this assay endpoint is annotated to the nuclear receptor intended target family, where the subfamily is non-steroidal.
Protein-fragment complementation assay, or PCA, is a method for the identification and quantification of protein-protein interactions. In the PCA, the proteins of interest ("bait" and "prey") are each covalently linked to fragments of a third protein (e.g. DHFR, which acts as a "reporter"). Interaction between the bait and the prey proteins brings the fragments of the reporter protein in close proximity to allow them to form a functional reporter protein whose activity can be measured.
On to `Cc1c(F)c(F)c(COC(=O)C2C(/C=C(\Cl)C(F)(F)F)C2(C)C)c(F)c1F` (centres undefined), for which the call was inactive.

On to `CC1COC(Cn2cncn2)(c2ccc(Oc3ccc(Cl)cc3)cc2Cl)O1` (centres undefined), for which the concentration at half-maximal activity (AC50) is 11.2 µM (active).

Take `CCOC(=O)C(Cl)Cc1cc(-n2nc(C)n(C(F)F)c2=O)c(F)cc1Cl` (centres undefined): the AC50 was 22.4 µM (active).

`C#CCOS(=O)OC1CCCCC1Oc1ccc(C(C)(C)C)cc1` (centres undefined): the AC50 was 21.4 µM (active).

`O=C(O)COc1nc(Cl)c(Cl)cc1Cl`: the compound was classed as inactive.

As to `COC(=O)N(OC)c1ccccc1COc1ccn(-c2ccc(Cl)cc2)n1`, the AC50 was 1.54 µM (active).

With `CCCCC(CC)COC(=O)c1ccccc1C(=O)OCC(CC)CCCC` (centres undefined), the compound was called inactive.

Take `CC(C)C1(C)N=C(c2nc3ccccc3cc2C(=O)O)NC1=O` (centres undefined): the outcome was inactive.

In the case of `CCCCNC(=O)n1c(NC(=O)OC)nc2ccccc21`, the compound was classed as inactive.

Consider `CCON=C(CC)C1=C(O)CC(c2c(C)cc(C)cc2C)CC1=O` (centres undefined), for which the outcome was inactive.

`CC(C)Oc1cc(-n2nc(C(C)(C)C)oc2=O)c(Cl)cc1Cl`: the AC50 is 29.5 µM (active).

As to `CCc1nn(C)c(C(=O)NCc2ccc(C(C)(C)C)cc2)c1Cl`, the concentration at half-maximal activity (AC50) is 0.578 µM (active).

As for `CC(C)(C)c1ccc(CSc2cnn(C(C)(C)C)c(=O)c2Cl)cc1`, the half-maximal activity concentration (AC50) was 5.14 µM (active).

Consider `COP(N)(=O)SC` (centres undefined), for which the call was inactive.

Turning to `CCOP(=S)(OCC)SCn1c(=O)oc2cc(Cl)ccc21`, the AC50 is 17.9 µM (active).

For `COc1nc(NC(C)C)nc(NC(C)C)n1`, the call was inactive.

With `C=CCC1=C(C)C(OC(=O)C2C(C=C(C)C)C2(C)C)CC1=O` (centres undefined), the concentration at half-maximal activity (AC50) is 14.9 µM (active).

In the case of `N#Cc1nn(-c2c(Cl)cc(C(F)(F)F)cc2Cl)c(N)c1S(=O)C(F)(F)F` (centres undefined), the AC50 is 35 µM (active).

On to `CNC(=O)ON=CC(C)(C)SC`, for which the call was inactive.

In the case of `COP(=S)(OC)Oc1nc(Cl)c(Cl)cc1Cl`, the compound was called inactive.

As to `CCCC1COC(Cn2cncn2)(c2ccc(Cl)cc2Cl)O1` (centres undefined), the compound was classed as inactive.

In the case of `Cc1ccc(-c2c(Cl)nc(C#N)n2S(=O)(=O)N(C)C)cc1`, the call was inactive.

Take `COC(=O)c1ccccc1C(=O)OC`: the result was inactive.

For `CC(Oc1ccc(Cl)cc1Cl)C(=O)O` (centres undefined), the call was inactive.

With `CCNc1nc(Cl)nc(NCC)n1`, the outcome was inactive.

For `C=CC1(C)OC(=O)N(c2cc(Cl)cc(Cl)c2)C1=O` (centres undefined), the call was inactive.

`COC(=O)C(C)Oc1ccc(Oc2ccc(Cl)cc2Cl)cc1` (centres undefined): the half-maximal activity concentration (AC50) is 66.2 µM (active).

With `C=CCC1=C(C)[C@@H](OC(=O)[C@@H]2[C@@H](C=C(C)C)C2(C)C)CC1=O`, the AC50 was 16.6 µM (active).

Regarding `CC1=C(C(=O)Nc2ccccc2)SCCO1`, the outcome was inactive.

`Fc1ccc(Oc2ccnc3cc(Cl)cc(Cl)c23)cc1`: the concentration at half-maximal activity (AC50) was 12.6 µM (active).

As for `CCOc1cc(Oc2ccc(C(F)(F)F)cc2Cl)ccc1[N+](=O)[O-]`, the compound was classed as inactive.

Regarding `CN(C)C(=S)SSC(=S)N(C)C`, the compound was called inactive.

Take `COc1ccc(C(c2ccc(OC)cc2)C(Cl)(Cl)Cl)cc1`: the AC50 was 32.1 µM (active) and 35 µM (active) and 27 µM (active).

Regarding `COC(=O)C=C(C)OP(=O)(OC)OC`, the outcome was inactive.
